The supplement of paper PMC11732987, “Enantioselective OTUD7B fragment discovery through chemoproteomics screening and high-throughput optimisation” (Communications Chemistry, 2025)

Experiments:
Assay in all cases: log2 ratio of Biotin-Ahx-Ub-VS probe labelling (fragment/DMSO); higher = less target engagement (more negative = stronger competition), active = hit call of the paper (q ≤ 0.05, log2 ratio ≤ -1)
Settings in all cases: compound concentration: 200 uM; treatment time: 3 h
USP34 = USP34 (UniProt Q70CQ2)
Chain of USP34 (Q70CQ2 whole entry, the tested form may be a part): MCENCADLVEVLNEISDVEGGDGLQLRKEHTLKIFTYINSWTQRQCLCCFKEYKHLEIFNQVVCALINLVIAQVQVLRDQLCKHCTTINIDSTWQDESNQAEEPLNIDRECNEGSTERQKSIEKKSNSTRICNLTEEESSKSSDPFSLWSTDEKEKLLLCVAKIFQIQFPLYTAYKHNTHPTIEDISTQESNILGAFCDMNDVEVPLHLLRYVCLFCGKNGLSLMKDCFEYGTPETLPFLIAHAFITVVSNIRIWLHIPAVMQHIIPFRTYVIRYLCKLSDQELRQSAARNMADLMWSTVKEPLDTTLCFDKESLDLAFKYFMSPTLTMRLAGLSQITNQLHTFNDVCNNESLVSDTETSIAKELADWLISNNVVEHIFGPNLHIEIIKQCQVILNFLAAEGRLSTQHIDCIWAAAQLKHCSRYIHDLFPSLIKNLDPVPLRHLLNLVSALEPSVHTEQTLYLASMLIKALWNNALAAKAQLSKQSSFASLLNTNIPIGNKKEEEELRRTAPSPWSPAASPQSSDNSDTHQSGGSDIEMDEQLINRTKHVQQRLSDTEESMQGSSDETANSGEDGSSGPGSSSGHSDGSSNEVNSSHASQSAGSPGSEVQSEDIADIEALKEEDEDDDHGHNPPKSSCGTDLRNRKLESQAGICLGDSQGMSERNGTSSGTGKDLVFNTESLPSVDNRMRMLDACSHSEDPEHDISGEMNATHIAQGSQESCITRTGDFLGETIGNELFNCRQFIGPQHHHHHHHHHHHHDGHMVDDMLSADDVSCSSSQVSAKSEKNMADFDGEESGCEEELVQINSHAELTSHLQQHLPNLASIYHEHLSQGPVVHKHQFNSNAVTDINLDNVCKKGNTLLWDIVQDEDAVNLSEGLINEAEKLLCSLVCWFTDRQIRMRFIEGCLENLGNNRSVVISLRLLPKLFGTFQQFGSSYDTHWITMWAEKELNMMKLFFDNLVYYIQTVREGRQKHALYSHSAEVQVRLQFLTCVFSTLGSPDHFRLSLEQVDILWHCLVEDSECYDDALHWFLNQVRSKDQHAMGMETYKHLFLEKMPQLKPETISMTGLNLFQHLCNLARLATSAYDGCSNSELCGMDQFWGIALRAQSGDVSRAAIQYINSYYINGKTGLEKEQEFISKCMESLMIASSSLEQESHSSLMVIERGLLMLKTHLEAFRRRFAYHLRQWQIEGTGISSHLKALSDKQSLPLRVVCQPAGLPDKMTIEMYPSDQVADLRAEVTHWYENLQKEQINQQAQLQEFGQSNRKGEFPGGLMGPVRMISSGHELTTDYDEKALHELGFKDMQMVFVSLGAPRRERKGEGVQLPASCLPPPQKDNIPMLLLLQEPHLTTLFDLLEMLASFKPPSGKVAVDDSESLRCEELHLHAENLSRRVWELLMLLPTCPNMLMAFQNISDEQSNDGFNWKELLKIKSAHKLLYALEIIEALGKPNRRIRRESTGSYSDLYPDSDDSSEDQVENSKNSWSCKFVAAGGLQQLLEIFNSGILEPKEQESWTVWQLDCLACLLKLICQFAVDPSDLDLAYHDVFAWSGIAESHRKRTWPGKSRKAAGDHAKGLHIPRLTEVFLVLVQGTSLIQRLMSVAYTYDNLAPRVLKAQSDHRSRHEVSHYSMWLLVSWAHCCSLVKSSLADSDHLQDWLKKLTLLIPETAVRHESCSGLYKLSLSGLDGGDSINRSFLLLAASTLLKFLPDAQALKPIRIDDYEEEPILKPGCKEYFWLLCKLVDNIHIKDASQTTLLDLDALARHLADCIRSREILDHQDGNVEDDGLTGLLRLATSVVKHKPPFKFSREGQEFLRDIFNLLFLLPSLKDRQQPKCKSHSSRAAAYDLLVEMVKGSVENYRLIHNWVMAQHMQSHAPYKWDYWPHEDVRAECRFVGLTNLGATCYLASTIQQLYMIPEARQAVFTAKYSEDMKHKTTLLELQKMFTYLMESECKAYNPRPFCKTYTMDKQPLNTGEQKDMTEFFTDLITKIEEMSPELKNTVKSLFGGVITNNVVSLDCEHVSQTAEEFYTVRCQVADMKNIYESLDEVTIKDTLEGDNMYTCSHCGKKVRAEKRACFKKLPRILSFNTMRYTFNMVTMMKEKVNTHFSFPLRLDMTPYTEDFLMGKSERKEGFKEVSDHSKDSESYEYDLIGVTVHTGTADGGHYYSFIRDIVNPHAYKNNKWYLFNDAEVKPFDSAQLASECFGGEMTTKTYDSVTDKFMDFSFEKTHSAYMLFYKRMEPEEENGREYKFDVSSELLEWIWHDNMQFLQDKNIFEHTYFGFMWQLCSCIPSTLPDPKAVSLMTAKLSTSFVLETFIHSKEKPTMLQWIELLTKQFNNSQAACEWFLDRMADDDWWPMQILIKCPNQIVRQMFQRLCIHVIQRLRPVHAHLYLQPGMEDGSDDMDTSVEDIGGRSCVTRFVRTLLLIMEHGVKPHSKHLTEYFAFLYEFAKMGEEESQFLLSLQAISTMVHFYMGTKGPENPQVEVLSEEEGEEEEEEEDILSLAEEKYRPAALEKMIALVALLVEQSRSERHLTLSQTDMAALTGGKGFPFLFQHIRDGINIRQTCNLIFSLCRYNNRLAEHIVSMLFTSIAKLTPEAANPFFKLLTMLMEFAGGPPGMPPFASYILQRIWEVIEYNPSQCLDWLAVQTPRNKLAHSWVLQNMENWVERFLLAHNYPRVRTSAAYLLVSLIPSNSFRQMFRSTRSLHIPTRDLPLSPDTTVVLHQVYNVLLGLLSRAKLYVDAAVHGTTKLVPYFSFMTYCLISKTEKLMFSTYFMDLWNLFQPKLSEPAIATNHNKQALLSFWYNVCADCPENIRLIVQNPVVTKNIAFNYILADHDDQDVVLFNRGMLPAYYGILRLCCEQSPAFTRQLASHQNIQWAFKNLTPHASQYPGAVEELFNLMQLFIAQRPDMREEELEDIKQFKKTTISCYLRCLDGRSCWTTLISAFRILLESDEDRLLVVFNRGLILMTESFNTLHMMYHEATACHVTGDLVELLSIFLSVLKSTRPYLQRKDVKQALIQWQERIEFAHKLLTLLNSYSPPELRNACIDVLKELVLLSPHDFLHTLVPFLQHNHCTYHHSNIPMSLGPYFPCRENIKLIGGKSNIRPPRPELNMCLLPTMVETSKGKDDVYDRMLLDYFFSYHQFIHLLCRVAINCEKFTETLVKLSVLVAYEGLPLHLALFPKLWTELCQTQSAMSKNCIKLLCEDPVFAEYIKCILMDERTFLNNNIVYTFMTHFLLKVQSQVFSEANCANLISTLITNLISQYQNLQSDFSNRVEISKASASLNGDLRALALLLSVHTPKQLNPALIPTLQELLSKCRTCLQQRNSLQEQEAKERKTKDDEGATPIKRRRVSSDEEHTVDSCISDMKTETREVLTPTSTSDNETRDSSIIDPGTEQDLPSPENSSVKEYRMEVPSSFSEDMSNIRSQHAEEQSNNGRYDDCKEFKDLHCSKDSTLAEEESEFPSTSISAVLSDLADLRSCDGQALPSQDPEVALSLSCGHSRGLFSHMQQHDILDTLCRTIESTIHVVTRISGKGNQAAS
How it was run: (§1)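 HEK293T lysate, 495 µg per sample in Tris/CHAPS/IGEPAL buffer with protease inhibitors, was treated in triplicate with fragment at 200 µM or vehicle for 3 h and then with Biotin-Ahx-Ub-VS at 0.5 µM final for 1 h. Labelled DUBs were NeutrAvidin-enriched, digested with LysC and trypsin, and run by diaPASEF LC-MS/MS. Spectronaut label-free quantities were global-median-normalised, and values are average log2 fragment/vehicle ratios by unpaired t-test on proteins with ≥2 unique peptides.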

USP36 = target: T1, USP36 (UniProt Q9P275)
T1 sequence (whole entry): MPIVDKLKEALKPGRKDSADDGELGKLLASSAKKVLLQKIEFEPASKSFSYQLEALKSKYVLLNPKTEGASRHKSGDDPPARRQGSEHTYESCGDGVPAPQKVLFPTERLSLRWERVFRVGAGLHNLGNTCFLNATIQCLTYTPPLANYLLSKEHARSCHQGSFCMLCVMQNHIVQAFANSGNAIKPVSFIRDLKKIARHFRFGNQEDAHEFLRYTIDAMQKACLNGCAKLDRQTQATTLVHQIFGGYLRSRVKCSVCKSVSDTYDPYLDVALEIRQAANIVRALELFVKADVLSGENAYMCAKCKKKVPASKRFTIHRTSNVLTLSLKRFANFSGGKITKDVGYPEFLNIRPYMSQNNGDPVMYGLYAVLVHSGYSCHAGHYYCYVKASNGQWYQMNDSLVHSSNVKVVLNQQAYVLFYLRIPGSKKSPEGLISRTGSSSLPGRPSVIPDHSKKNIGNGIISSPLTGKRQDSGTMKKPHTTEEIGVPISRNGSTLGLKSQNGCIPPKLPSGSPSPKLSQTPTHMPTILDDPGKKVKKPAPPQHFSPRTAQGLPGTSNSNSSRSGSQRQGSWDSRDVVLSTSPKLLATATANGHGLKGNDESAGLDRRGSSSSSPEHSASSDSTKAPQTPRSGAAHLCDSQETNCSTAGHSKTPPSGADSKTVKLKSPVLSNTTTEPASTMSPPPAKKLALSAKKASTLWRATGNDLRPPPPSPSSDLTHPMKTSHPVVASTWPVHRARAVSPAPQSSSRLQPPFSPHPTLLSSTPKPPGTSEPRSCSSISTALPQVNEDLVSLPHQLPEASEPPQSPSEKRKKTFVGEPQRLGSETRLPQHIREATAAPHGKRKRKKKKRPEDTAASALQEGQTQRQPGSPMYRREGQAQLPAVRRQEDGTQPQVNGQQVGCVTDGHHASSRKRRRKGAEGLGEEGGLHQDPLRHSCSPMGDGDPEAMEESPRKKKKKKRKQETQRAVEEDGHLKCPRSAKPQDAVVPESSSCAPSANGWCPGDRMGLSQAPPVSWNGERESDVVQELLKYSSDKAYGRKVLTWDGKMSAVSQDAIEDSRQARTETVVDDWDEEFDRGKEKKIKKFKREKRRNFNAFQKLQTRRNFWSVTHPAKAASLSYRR
How it was run: as §1

USP38 = target: T2, USP38 (UniProt Q8NB14)
T2 sequence (whole entry): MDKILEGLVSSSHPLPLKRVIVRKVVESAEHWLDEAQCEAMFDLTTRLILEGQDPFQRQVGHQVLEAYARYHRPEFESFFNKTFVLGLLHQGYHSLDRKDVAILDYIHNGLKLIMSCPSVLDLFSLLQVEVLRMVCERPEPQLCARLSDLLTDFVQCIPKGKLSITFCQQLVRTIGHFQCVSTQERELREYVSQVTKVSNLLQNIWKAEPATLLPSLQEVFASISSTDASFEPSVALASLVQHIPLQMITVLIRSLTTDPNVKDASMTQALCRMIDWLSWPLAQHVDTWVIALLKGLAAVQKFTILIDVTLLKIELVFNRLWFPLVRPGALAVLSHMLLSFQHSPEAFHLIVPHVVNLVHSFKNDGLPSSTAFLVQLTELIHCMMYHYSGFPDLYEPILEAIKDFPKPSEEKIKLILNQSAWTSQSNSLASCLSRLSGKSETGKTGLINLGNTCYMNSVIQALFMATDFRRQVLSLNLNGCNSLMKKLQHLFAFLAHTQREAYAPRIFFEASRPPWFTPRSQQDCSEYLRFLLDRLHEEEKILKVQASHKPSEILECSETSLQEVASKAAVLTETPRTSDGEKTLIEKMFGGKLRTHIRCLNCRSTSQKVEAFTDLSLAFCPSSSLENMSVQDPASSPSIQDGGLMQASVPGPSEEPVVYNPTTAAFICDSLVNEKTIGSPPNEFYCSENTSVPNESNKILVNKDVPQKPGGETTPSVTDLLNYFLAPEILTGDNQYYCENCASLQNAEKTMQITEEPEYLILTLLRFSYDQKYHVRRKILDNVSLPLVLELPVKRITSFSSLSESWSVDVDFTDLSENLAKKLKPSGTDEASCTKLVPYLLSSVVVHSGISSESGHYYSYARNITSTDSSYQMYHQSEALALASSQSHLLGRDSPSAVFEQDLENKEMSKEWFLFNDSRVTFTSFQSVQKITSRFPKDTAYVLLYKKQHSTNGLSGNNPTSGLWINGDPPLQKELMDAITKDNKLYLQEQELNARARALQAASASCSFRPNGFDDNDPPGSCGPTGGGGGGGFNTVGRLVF
How it was run: as §1

USP39 = target: T3, USP39 (UniProt Q53GS9)
T3 sequence (whole entry): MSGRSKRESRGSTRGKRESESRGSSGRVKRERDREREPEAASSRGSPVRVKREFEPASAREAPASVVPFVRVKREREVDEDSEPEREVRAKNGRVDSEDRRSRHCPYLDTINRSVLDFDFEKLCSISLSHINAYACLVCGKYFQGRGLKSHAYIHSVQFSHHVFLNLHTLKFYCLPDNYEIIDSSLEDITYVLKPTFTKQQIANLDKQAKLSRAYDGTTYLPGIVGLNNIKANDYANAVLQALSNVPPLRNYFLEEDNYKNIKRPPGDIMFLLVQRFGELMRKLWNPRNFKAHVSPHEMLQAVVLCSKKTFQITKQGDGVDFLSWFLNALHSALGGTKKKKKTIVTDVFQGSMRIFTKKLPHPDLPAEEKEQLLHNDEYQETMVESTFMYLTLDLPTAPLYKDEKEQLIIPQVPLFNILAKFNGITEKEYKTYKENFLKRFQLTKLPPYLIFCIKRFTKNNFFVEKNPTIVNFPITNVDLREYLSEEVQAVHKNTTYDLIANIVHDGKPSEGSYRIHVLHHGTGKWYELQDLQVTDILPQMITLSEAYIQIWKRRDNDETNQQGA
How it was run: as §1

USP4 = target: T4, USP4 (UniProt Q13107)
T4 sequence (whole entry): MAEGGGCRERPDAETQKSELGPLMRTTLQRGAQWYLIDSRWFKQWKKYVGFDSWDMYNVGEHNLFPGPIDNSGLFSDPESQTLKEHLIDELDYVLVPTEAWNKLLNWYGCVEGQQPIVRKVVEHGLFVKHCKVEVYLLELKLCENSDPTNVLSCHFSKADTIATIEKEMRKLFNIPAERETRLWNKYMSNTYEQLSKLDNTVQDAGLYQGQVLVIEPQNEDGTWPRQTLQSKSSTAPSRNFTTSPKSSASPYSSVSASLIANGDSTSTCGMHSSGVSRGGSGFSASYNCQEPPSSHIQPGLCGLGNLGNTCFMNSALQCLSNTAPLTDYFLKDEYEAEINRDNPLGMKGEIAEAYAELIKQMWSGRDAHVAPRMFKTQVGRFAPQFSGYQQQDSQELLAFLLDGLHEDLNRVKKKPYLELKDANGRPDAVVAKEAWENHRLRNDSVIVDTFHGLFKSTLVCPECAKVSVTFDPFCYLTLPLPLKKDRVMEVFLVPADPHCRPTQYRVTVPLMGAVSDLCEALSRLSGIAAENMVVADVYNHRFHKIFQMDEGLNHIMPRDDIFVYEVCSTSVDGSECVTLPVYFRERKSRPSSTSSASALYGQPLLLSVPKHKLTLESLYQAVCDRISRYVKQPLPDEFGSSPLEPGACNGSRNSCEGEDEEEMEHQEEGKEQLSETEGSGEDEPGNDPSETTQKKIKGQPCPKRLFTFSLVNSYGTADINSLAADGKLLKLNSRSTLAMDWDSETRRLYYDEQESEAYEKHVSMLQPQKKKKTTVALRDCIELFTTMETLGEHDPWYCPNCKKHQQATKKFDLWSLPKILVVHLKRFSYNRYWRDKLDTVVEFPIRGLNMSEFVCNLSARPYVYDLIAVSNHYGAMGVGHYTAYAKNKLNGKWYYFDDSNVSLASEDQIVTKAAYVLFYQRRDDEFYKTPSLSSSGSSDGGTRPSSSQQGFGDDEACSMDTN
How it was run: as §1

Measured: log2 ratio of Biotin-Ahx-Ub-VS probe labelling

CCCn1nccc1NC(=O)CCl
inactive: USP34 -0.0454 | USP36 -0.015 | USP38 -0.241 | USP39 -0.211 | USP4 -0.159
